From PubChem
Marburg entry inh – Marburg virus entry inhibition | Marburg virus pseudotyped entry inhibition, cell reporter | Potency, µM (series often up to 37.8 µM), without a hit: at the top dose activity change, negative = inhibition, most hits filed as inhibitors | 300,000 tested, 1.8% active | AID 540276; calls by dose curve; tested in HEK293 cells
RE007 growth inh – less growth of the S. pombe RE007 Vpr strain; S. pombe RE007 Vpr strain, BacTiter-Glo ATP luminescence, 24 h; Potency, µM (top dose mostly 92.2 µM), for the others: top-dose activity change, negative = less growth, usual class: inhibitors; 360,000 tested, 0.21% active; AID 651644; active means well fitted falling curve with a large enough effect; inconclusive means small, poorly fitted or top-dose-only effect; inactive means no such curve, though single readings can be large or run the other way; further: nearly all actives have a fitted effect of over 50% in size
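Fission yeast RE007 carrying one integrated HIV-1 vpr copy, seeded at OD 0.01 in PMG+AL medium with 23 nL pinned compound. Grown 24 h at 30 degrees; viability read by BacTiter-Glo luminescence after 5 min.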
FMDV antiviral – blocks foot and mouth disease virus; FMDV antiviral cell-based qHTS; Potency, µM (series often up to 57.9 µM), for the others: at the highest dose activity change, negative = inhibition, hits mostly inhibitors; 410,000 tested, 1.2% active; AID 1159524; calls by dose curve; tested in HEK293T cells; further: read-out not given here; nearly all actives have a fitted effect of over 45% in size
LASV entry inh – inhibitors of Lassa virus binding or cell entry; Lassa virus pseudotype entry inhibition, cell reporter; Potency, µM (series often up to 37.9 µM), without a hit: top-dose activity change, negative = inhibition, most hits filed as inhibitors; 300,000 tested, 1.2% active; AID 540256; calls by dose curve; tested in HEK293 cells; further: nearly all actives have a fitted effect of over 50% in size
Sm TGR inh – S. mansoni TGR enzyme inhibition; 360,000 tested, 3% active; AID 485364; purified TGR, DTNB reduction, TNB absorbance 405 nm; Potency, µM (doses to about 114 µM), for inactives: top-dose activity change, negative = inhibition, most hits filed as inhibitors; further: nearly all actives have a fitted effect of over 60% in size
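Kinetic colorimetric format: TGR-catalysed, NADPH-driven DTNB reduction monitored via TNB absorbance. Enzyme dispensed at 20 nM; compound exposure 15 min at room temperature before reaction start.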
HCV inhibitor – blocks hepatitis C virus; AID 651820; 340,000 tested, 3.4% active; Huh7.5.1 HCVcc-Cre infection, luciferase reporter, 44 h; Potency, µM (doses to about 41.8 µM), for inactives: at the highest dose activity change, negative = inhibition, usual class: inhibitors
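Whole-lifecycle infectious HCVcc-Cre system; cells 1,000/well, compound then virus (~0.5 moi) added 4 h after plating, 44 h culture. Luciferase read 15 sec following 15 min substrate incubation, room temp.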
* = called active by the depositor; ? = inconclusive; nt = no result given; [ ] = dose if it differs, or a comment. Only some compounds are listed: those with a hit (about 7.2% of all), similar ones and a draw of the others. Unless noted, the call rests on the fitted dose curve; in most records, active means well fitted curve in the direction sought with a large enough effect; inconclusive means small, poorly fitted or top-dose-only effect, or another doubt; inactive means no such curve, though single readings can be large; an effect the other way counts as inactive or inconclusive. On the % scale 0 is the no-effect control and ±100 the full control effect; potency means the concentration at half of the fitted maximal effect.

SMILES	Marburg entry inh	RE007 growth inh	FMDV antiviral	LASV entry inh	Sm TGR inh	HCV inhibitor
CN1C(=O)N(CC(=O)N2CCN(S(=O)(=O)c3ccc(Cl)s3)CC2)C(=O)C12CCCCC2	?	13%	0%	4%	45µM*	3%
Cn1c(=O)c(C(=O)CCl)c(N)n(Cc2ccccc2)c1=O	-16%	2%	?	-8%	7.1µM*	?
COC(=O)C/C=C\[C@H](C)[C@@H](OCc1ccccc1Br)C(C)C	14%[14.2 µM]	nt	nt	nt	nt	nt
CN(C)c1ccc(CN(Cc2ccco2)C(=O)c2ccc(C(C)(C)C)cc2)cc1	-1%[46.1 µM]	nt	6%	?	13%	nt
O=C(Nc1nc2ccccc2n1CCN1CCOCC1)c1cccc([N+](=O)[O-])c1	?	nt	nt	12%	nt	nt
CC(=O)N1CCCc2cc(S(=O)(=O)N3CCCC(C(=O)Nc4cc(Cl)ccc4C)C3)ccc21 (configuration not stated)	nt	nt	?	-23%[46.1 µM]	4%	nt
Cn1cnnc1SCc1ccc(-c2ccc(Br)cc2)o1	0%	-27%	-6%	3%	25µM*	?
CC(C)(C)OC(=O)NCc1ccc(CNC(=O)c2nc[nH]c2C(=O)NCc2ccccc2)cc1	nt	7%	?	nt	1%	?
COc1ccc(CCNC(=O)CCCn2c(=O)c3cccn3c3ccc(F)cc32)cc1OC	nt	nt	-10%	0%[46.1 µM]	0%	nt
C/C(=N\Nc1nc(C)cc(C)n1)c1ccc(N2CCOCC2)cc1	nt	7%	0%	nt	2%	-20%
CCOC(=O)Oc1c(OC)cc(C(=O)O[C@@H]2C[C@@H]3CN4CCc5c([nH]c6cc(OC)ccc56)[C@H]4C[C@@H]3[C@H](C(=O)OC)[C@H]2OC)cc1OC	nt	5%	0%	nt	-9%	5.6µM*
CC1Cc2cc(S(=O)(=O)N3CCC(C(=O)N(C)Cc4ccccc4)CC3)ccc2N1C(=O)C1CC1 (configuration not stated)	nt	-4%	?	nt	4%	5.6µM*
CC(=O)Nc1ccc2nc3c(=O)n(C)c(=O)n(C)c3nc2c1C	21%[46.1 µM]	nt	-6%	10%[46.1 µM]	-3%	nt
CCOc1cc(/C=C2/N=C(C)C(C(=O)OC)=C2O)ccc1O	nt	-6%	29%	nt	-26%	3%
CCCCNc1nc2c(S(=O)(=O)c3ccc(Cl)cc3)nnn2c2ccsc12	nt	nt	-3%	0%[46.1 µM]	-3%	nt
Cc1ccc2nc(-c3ccc(Cl)cc3)cc(C(=O)OCC(=O)c3ccccc3)c2c1	nt	nt	-25%	16%[46.1 µM]	0%	nt
COc1ccccc1N(C)S(=O)(=O)c1ccc(C(=O)N(C)Cc2ccc(Cl)s2)cc1	?	24%	?	11µM*	-3%	?
O=C(COc1ccc(F)cc1Cl)Nc1ccc(N2CCOCC2)cc1N1CCOCC1	?	3%	-10%	-23%	-21%	22µM*
Cc1cc(C)nc(SCc2nnc(SCC(=O)N3CCCc4ccccc43)n2C)n1	9%	-8%	nt	-1%	2%	11µM*
COCc1ccc(CN2CCOc3ccc(C4=CCCCC4)cc3C2)o1	nt	nt	-8%	nt	nt	nt
Cc1ccc(C(=O)NNC(=O)C2CCN(Cc3ccccc3)CC2)cc1	?	-3%	-8%	7%	-3%	-12%
c1ccc(Nc2cccc(Nc3ccccc3)n2)cc1	1%[46.1 µM]	?	21%	36%	2.8µM*	7.1µM*
CSc1cc(-c2ccc(Cl)cc2)c(C(=O)NN)s1	?	-13%	2%	11%	-19%	3.5µM*
COc1cc(/C=N/NC(=O)CCc2ccccc2)ccc1O	?	-14%	-8%	2.8µM*	3%	1%
CC(SCc1ccccc1)C(=O)N/N=C/c1ccc(OCC(=O)NCc2ccco2)cc1 (configuration not stated)	?	5%	13µM*	?	-22%	11µM*
SMILES	Marburg entry inh	RE007 growth inh	FMDV antiviral	LASV entry inh	Sm TGR inh	HCV inhibitor
O=C(COc1ccccc1)N1CCN(c2ncccn2)CC1	14%[46.1 µM]	2%	-11%	15%	-17%	20%
COC(=O)c1c(-c2ccc(OC)cc2)sc2ccc(N3CCOCC3)cc12	nt	-11%	25%	nt	nt	13µM*
CCOC(=O)CCSc1n[nH]c(=S)s1	1%[46.1 µM]	2%	11%	8%	18µM*	8%
CN(C(=O)Nc1ccc(Cl)cc1Cl)[C@H]1c2cc(Br)ccc2OC[C@H]1CO	?	-9%	?	-22%	4%	13µM*
O=C(N/N=C/c1ccc(Cl)c([N+](=O)[O-])c1)c1cc(-c2ccc3c4c(cccc24)CC3)n[nH]1	?	0%	-26%	6.3µM*	11%	-8%
C/C(=N/NC(=O)c1ccncc1)c1ccccc1	?	-7%	30%	-2%	0%	2%
O=C(OCC(=O)N1CCCc2ccccc21)c1cc(Cl)ccc1O	-14%[46.1 µM]	6%	2%	-14%[46.1 µM]	-32%	-3%
CC(C)Cn1c(N)c(C(=O)COC(=O)Cc2cccs2)c(=O)n(C)c1=O	-20%	5%	?	-25%	-20%	3%
COc1cccc(OCCSc2nc3ccccc3n2CC(=O)N2CCOCC2)c1	-22%[46.1 µM]	nt	-9%	3%[46.1 µM]	0%	nt
Cn1nnnc1Sc1ncnc2scc(-c3cccc(F)c3)c12	nt	nt	?	nt	-10%	nt
C=Cc1ccc(CSc2nnc(C)n3c2cc2occc23)cc1	nt	nt	40%	-19%[46.1 µM]	15%	nt
Cc1ccc(C)c(NC(=O)Cn2cc(S(=O)(=O)NC(C)C)c(S(=O)(=O)NC(C)C)c2)c1	nt	nt	-3%	8%[46.1 µM]	5%	nt
CCOc1ccc(N(C)S(=O)(=O)c2cc(-c3cc(C)no3)ccc2CC)cc1	?	6%	18µM*	?	3%	?
O=C(Cn1cc(S(=O)(=O)c2ccc(F)cc2)c(=O)c2cc3c(cc21)OCO3)Nc1ccccc1	2%[46.1 µM]	nt	-6%	13%[46.1 µM]	-7%	nt
CCC(=O)Nc1cccc(-n2nnnc2SCC(=O)NCc2ccco2)c1	4%	19%	17%	?	-4%	-26%
C[C@@H](N)[C@@H](O)c1ccc(O)c(O)c1	13µM*	nt	nt	?	nt	nt
COc1cc(OC)cc(C(=O)NCC(c2cccs2)S(=O)(=O)c2ccc(F)c(C)c2)c1 (configuration not stated)	nt	nt	-5%	12%[46.1 µM]	4%	nt
CC(C)OC(=O)CC(=O)CSc1nc2c(c(-c3cccs3)c1C#N)CCC2	nt	6%	-14%	nt	0%	10µM*
Fc1ccc(CSc2ccc3nnc(-c4cccnc4)n3n2)cc1	-20%[46.1 µM]	0%	?	13µM*	3%	?
Cc1oc(-c2ccccc2F)nc1CS(=O)CC(=O)NC1CCCCC1 (configuration not stated)	nt	-8%	31%	nt	32µM*	4%
CCOC(=O)c1[nH]c2c(c1Cc1ccccc1OC)C(=O)CC(c1ccc(OC)cc1)C2 (configuration not stated)	?	nt	23%	-24%[46.1 µM]	-2%	nt
CN(c1ccccc1)S(=O)(=O)c1cccc(C(=O)NCCc2ccc(O)c(O)c2)c1	12%[46.1 µM]	5%	?	6%	16µM*	?
CCSc1ncnc2sc3c(c12)CCC3	14%	6%	-10%	14%	10%	25µM*
